This note sets out measurements from PubChem BioAssay (NCATS).

Values without a mark were called inactive. No rule for the calls is given here.
Potency is read from the fitted curve at half-maximal effect.

In the assay the test system is HIV-1 nucleocapsid protein NCp7 (binding to TG oligonucleotide). The assay can be described thus: HIV Nucleocapsid (AID 346).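 Also: potency is for inhibitors that block NC binding and lower polarization.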 As to conditions: HIV-1 NC / fluorescein-TGTGTGTG probe, fluorescence polarization. The procedure, abridged:
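NCp7 100 nM + fluorescein TG4xF 10 nM; Hepes pH 7.5/250mM NaCl/1uM ZnCl2/0.004% PEG 20000; 1 hr RT; FP, 45 s exposure; oligo-only wells as negative control.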
Take `c1nc(NC2CCNCC2)c2cc(-c3ccc4c(c3)OCO4)ccc2n1`: the Potency is > 20 µM.
Then `Cc1ccccc1-c1cc(NCCN2CCOCC2)ncn1`, with > 20 µM.
Then `COc1ccc(-n2c(=O)c(-c3cccs3)nc3cnc(N4CCOCC4)nc32)cc1`, with > 4 µM; and `O=C(c1ccco1)N1CCC2(CC1)CCN(c1ncccn1)CC2`, with > 20 µM; and `Cn1cc(-c2nc3cnc(Oc4cccc(Cl)c4)nc3n(C3CC3)c2=O)c2ccccc21`, with > 20 µM.
With `CS(=O)(=O)N1CCC[C@@]2(CCN(C(c3ccccc3)c3ccccc3)C2)C1` the figure was > 20 µM; with `COc1ccc2[nH]cc(CCNc3ccnc(-c4ccc(C(=O)N(C)C)cc4)n3)c2c1`, > 20 µM; with `c1cncc(-c2cc(NCc3cccs3)ncn2)c1`, > 20 µM.
As to `COc1ccc(-n2c(=O)cnc3cnc(N4CCNCC4)nc32)cc1`, the Potency is > 20 µM.
Then `CS(=O)(=O)Nc1cccc(-c2cc(Nc3ccccc3)ncn2)c1`, with > 20 µM.
As to `COC(=O)N1CCC[C@@]2(CCN(C(=O)Nc3ccccc3)C2)C1`, the Potency was > 20 µM.
For the molecule `COc1cccc(Nc2ncc3nc(-c4cc(F)cc(F)c4)c(=O)n(CCC#N)c3n2)c1`, the Potency was > 20 µM.
As for `Cc1noc(C)c1C(=O)N1CCC2(CCCN(Cc3ccccc3)C2)CC1`, the Potency was > 20 µM.
With `N#Cc1ccc(CN2CCCC3(CCN(C(=O)c4cnccn4)CC3)C2)cc1` the figure was > 20 µM; with `CN(C)c1ccc(-c2cc(Nc3ccc(F)cc3)ncn2)cc1`, > 20 µM.
Consider `COc1cccc(Cn2c(=O)c(-c3cn(C)c4ccccc34)nc3cnc(N4CCNCC4)nc32)c1`, for which the Potency was > 20 µM.
With `COCCn1c(=O)c(-c2ccccc2)nc2cnc(OCc3ccccc3)nc21` the figure was > 20 µM.
Then `COc1ncc2nc(-c3ccc(F)cc3)c(=O)n(Cc3cccs3)c2n1`, with > 20 µM; and `COc1ccc(-c2nc3cnc(N(C)C)nc3n(C)c2=O)cc1`, with > 4 µM.
On to `Cc1noc(C)c1-c1cc(N2CCN(C)CC2)ncn1`, for which the Potency is > 20 µM.
With `O=c1c(-c2cccc(Cl)c2)nc2cncnc2n1-c1ccccc1` the figure was > 20 µM; with `c1cncc(-c2cc(-n3ccnc3)ncn2)c1`, > 20 µM; with `Cc1cccc(CNc2cc(-c3ccoc3)ncn2)c1`, > 20 µM.
Then `O=c1c(-c2ccccc2)nc2cnc(N3CCOCC3)nc2n1C[C@H]1CCCO1`, with > 20 µM.
Turning to `COc1ccccc1-c1ccc2ncnc(NCCN3CCOCC3)c2c1`, the Potency was > 20 µM.
Turning to `COc1cccc(Nc2ncc3ncc(=O)n(Cc4cccs4)c3n2)c1`, the Potency was > 20 µM.
Then `CN(C)C(=O)c1ccc(-c2cncnc2NCCN2CCOCC2)cc1`, with > 20 µM; and `O=C(c1csnn1)N1CCC2(CCN(Cc3nccs3)CC2)CC1`, with > 20 µM; and `COCCn1c(=O)c(-c2ccccc2)nc2cncnc21`, with > 20 µM.
Regarding `CS(=O)(=O)N1CCC[C@@]2(CCN(Cc3ccccc3)C2)C1`, the Potency was > 20 µM.
With `COc1ccccc1-c1ccc2ncnc(N3CCOCC3)c2c1` the figure was > 20 µM; with `Cc1cccc(CNc2ncnc3ccc(-c4cccnc4)cc23)c1`, > 20 µM.
With `COCCn1c(=O)c(C)nc2cnc(N3CCOCC3)nc21` the figure was > 20 µM.
Take `COC(=O)N1CCC[C@@]2(CCN(C(=O)Nc3ccc(OC)cc3)C2)C1`: the Potency was > 20 µM.
`COc1ccccc1CN1CCC2(CC1)CCN(C(C)=O)CC2`: the Potency was > 20 µM.
Then `O=c1c(-c2ccccc2)nc2cnc(Oc3ccccc3)nc2n1C[C@H]1CCCO1`, with > 20 µM.
With `Cn1cc(-c2nc3cnc(Oc4ccccc4)nc3n(C3CC3)c2=O)c2ccccc21` the figure was > 20 µM.
In the case of `COc1cccc(Cn2c(=O)cnc3cnc(Nc4cccc(OC)c4)nc32)c1`, the Potency was > 20 µM.
With `CS(=O)(=O)N1CCC2(CCCN(c3ccncc3)C2)CC1` the figure was > 20 µM.
With `COc1ccc(Oc2ncc3nc(-c4cc(F)cc(F)c4)c(=O)n(CCC#N)c3n2)cc1` the figure was > 20 µM.
